Log fold change Tl+ flux data for 13 molecules are collected here from PubChem BioAssay.

SMILES strings stand for the structures. A number with no mark means an inactive call. The source made the active and inactive calls.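 How the source made its calls: active means thallium flux through the channel raised or lowered by more than 3 SD from vehicle-only wells, actives on both sides; inactive means the rest.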

Experiment in all cases: BK channel mutant inhibitors and activators – cell-based, U2OS BacMam, thallium flux, beta subunits, selectivity assay, profiling panel (AID 1259406);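 further: initial slope of Thallos dye fluorescence rise after thallium is added; log ratio against the mean of 0.3% DMSO vehicle wells on the same plate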
The subject of assay [1] is F380Y. To be noted: U2OS BacMam BK variants, at 30 µM.
Assay [2] concerns F380Y/beta1. To be noted: U2OS BacMam BK variants, at 30 µM.
Assay [3] has as its system F380Y/beta2Delta. Particulars: U2OS BacMam BK variants, at 30 µM.
The subject of assay [4] is F380Y/beta4. To be noted: U2OS BacMam BK variants, at 30 µM.
Assay [5] addresses Calcium-activated potassium channel subunit alpha-1 (Homo sapiens) + Leucine-rich repeat-containing protein 26 (Homo sapiens) (UniProt Q12791+Q2I0M4). To be noted: U2OS BacMam BK variants, F380Y/Slo1WT/gamma1, at 30 µM.
Assay [6] has as its system R275C. To be noted: U2OS BacMam BK variants, at 30 µM.
Assay [7] deals with R275C/beta1. To be noted: U2OS BacMam BK variants, at 30 µM.
The test system of assay [8] is R275C/beta2Delta. Particulars: U2OS BacMam BK variants, at 30 µM.
Assay [9] concerns R275C/beta4. To be noted: U2OS BacMam BK variants, at 30 µM.
Assay [10] relates to R275C/Slo1WT/beta2. To be noted: U2OS BacMam BK variants, at 30 µM.

Calcium-activated potassium channel subunit alpha-1 (Homo sapiens) + Leucine-rich repeat-containing protein 26 (Homo sapiens), sequence (Q2I0M4 whole entry, looked up, one chain of several): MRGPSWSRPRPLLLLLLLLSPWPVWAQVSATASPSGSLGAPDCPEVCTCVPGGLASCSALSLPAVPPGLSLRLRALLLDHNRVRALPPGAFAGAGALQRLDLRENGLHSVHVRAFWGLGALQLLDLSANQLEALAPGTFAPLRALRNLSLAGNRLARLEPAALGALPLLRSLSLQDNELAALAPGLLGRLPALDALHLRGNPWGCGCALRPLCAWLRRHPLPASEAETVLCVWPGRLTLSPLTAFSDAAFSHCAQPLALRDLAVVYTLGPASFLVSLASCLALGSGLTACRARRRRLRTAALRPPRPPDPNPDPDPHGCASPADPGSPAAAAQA

On to `Cn1c(SCCS(=O)(=O)c2ccc(OC(F)(F)F)cc2)nnc1C(F)(F)F`, for which the log fold change Tl+ flux in [1] is -0.047; in assay [2], -0.00843; in assay [3], -0.0119; in assay [4] it was 0.00857; in assay [5] it was -0.00452; in assay [6], 0.0189. For the same molecule, the log fold change Tl+ flux was -0.0256 in assay [7], -0.0306 in assay [8], -0.0219 in assay [9] and -0.0104 in assay [10].

Regarding `CSc1nc(C)nc(Sc2cccc(C(F)(F)F)c2)c1C#N`, the log fold change Tl+ flux in assay [1] was -0.0573; in assay [2], 0.0287; in assay [3], 0.00499; in assay [4], 0.0691; in assay [5] it was 0.0378; in [6], -0.0292. Also, the log fold change Tl+ flux was -0.00668 in [7], -0.023 in assay [8], 0.00747 in assay [9] and 0.00901 in [10].

As to `CCN1CCC(O)(C#Cc2ccccc2)CC1`, the log fold change Tl+ flux in [1] is -0.00462; in assay [2], 0.0157; in assay [3], -0.0113; in assay [4], -0.0547; in assay [5], 0.00398; in assay [6], -0.00643. For the same molecule, the log fold change Tl+ flux in assay [7] was 0.0179; in assay [8] it was 0.0235; in assay [9], -0.01; in assay [10] it was 0.0236.

For `COC(=O)c1sc(-c2ccc(Cl)cc2)cc1NC(=O)c1ccc2nsnc2c1`, the log fold change Tl+ flux in assay [1] is 0.0226; in assay [2] it was 0.0354; in assay [3], 0.0206; in assay [4], 0.0283; in [5], 0.00872; in assay [6], 0.0185. Further, the log fold change Tl+ flux in assay [7] was -0.00968; in [8] it was -0.0231; in assay [9], -0.00956; in [10], 0.0403.

In the case of `O=S(=O)(Nc1cc(Cl)c(-n2cccc2)cc1Oc1ccc(Cl)cc1)c1ccc(Cl)cc1`, the log fold change Tl+ flux was 0.0117 in [1]; -0.0223 in assay [2]; 0.00907 in assay [3]; -0.0612 in assay [4]; -0.0472 in [5]; 0.0112 in assay [6]. The log fold change Tl+ flux is -0.0614 in [7], -0.0256 in [8], 0.0232 in assay [9] and -0.0536 in assay [10].

Take `O=C(NC(=O)N1CCCCC1)c1cc(Br)cc(Br)c1`: the log fold change Tl+ flux is -0.337 (active) in assay [1]; -0.109 (active) in assay [2]; -0.277 (active) in assay [3]; -0.0283 in [4]; -0.127 (active) in assay [5]; -0.145 (active) in assay [6]. Moreover, the log fold change Tl+ flux in assay [7] was -0.0155; in assay [8], -0.0701; in assay [9], -0.0253; in assay [10] it was -0.0054.

For `O=C(c1ccc(-c2cccs2)s1)c1ccc(F)cc1F`, the log fold change Tl+ flux in assay [1] is -0.00876; in assay [2], 0.022; in assay [3], 0.0129; in assay [4], 0.0546; in [5], 0.0119; in assay [6] it was -0.00813. Further, the log fold change Tl+ flux in [7] was 0.00849; in assay [8] it was 0.0495; in assay [9], -0.00599; in assay [10] it was 0.0293.

In the case of `O=C1CCC(=O)N1c1ccc(S(=O)(=O)NCCCN2CCN(Cc3ccccc3)CC2)cc1`, the log fold change Tl+ flux is 0.0288 in assay [1]; 0.0192 in [2]; -0.00712 in [3]; -0.0181 in assay [4]; 0.0299 in assay [5]; -0.0386 in [6]. In addition, the log fold change Tl+ flux in [7] is 0.0158; in assay [8], -0.00414; in assay [9], -0.00195; in assay [10], -0.018.

Consider `Cc1ccc(S(N)(=O)=O)c(I)c1`, for which the log fold change Tl+ flux in assay [1] was 0.00642; in assay [2], 0.0178; in [3], 0.0148; in assay [4], -0.000543; in assay [5], -0.0495; in assay [6], 0.0442. In addition, the log fold change Tl+ flux in [7] was 0.0166; in assay [8] it was -0.00341; in assay [9], 0.00339; in assay [10], -0.0513.

For `Cc1ccc(S(=O)(=O)NC(=O)NCc2csc3ccc(Cl)cc23)cc1`, the log fold change Tl+ flux was 0.252 (active) in [1]; 0.65 (active) in assay [2]; 0.241 (active) in [3]; 0.366 (active) in assay [4]; 0.14 (active) in assay [5]; 0.0453 in assay [6]. For the same molecule, the log fold change Tl+ flux is 0.48 (active) in assay [7], 0.193 (active) in assay [8], 0.329 (active) in assay [9] and 0.116 (active) in assay [10].

Take `Cc1cnc(N)c(C)n1`: the log fold change Tl+ flux is 0.0781 in [1]; 0.0374 in assay [2]; 0.0872 in assay [3]; -0.0219 in [4]; 0.00805 in assay [5]; -0.0212 in assay [6]. Besides, the log fold change Tl+ flux in [7] was -0.0766; in assay [8], 0.039; in [9], -0.0212; in [10] it was 0.0123.

As to `OC(Cc1ccccc1)(c1ccccc1)c1ccccc1N=Cc1ccc2c(c1)OCO2` (stereo not given), the log fold change Tl+ flux is 0.00821 in [1]; 0.0126 in [2]; -0.0347 in assay [3]; -0.0765 in assay [4]; -0.0874 in [5]; -0.0385 in [6]. Also, the log fold change Tl+ flux was -0.0387 in assay [7], -0.0661 in [8], -0.00775 in assay [9] and -0.0302 in assay [10].

In the case of `Cc1nn(-c2ccccc2)nc1C(=O)NNC(=O)CSCc1cccc2ccccc12`, the log fold change Tl+ flux was 0.029 in assay [1]; 0.0449 in assay [2]; 0.0266 in [3]; -0.00465 in assay [4]; -0.0205 in assay [5]; 0.0152 in assay [6]. Also, the log fold change Tl+ flux in assay [7] was 0.0429; in assay [8], -0.0226; in assay [9], 0.097 (active); in assay [10] it was 0.0123.
